Results filed as inconclusive are left out. A call without a number means that no potency is given here. The source made the active and inactive calls. The call rests on the fitted dose curve; in most records, active means well fitted activation curve with a large enough effect in the signal ratio in the repeat runs (not every such curve was filed as active); inconclusive means weak or mixed curves, or effect the other way; inactive means no such curve, though single readings can be large or run the other way; the % refers to the signal ratio. Positions of bridges follow the written chain, without caps; N, C: chain ends. Non-standard residues stand in square brackets, D forms with d. Residues, ends and D or L forms follow the SMILES beside them. hArg = N=C(N)NCCCC[C@H](N)C(=O)O; Mpa = O=C(O)CCS
Molecular target: Glucocorticoid receptor (Homo sapiens) (UniProt P04150)
Sequence (P04150 whole entry, looked up): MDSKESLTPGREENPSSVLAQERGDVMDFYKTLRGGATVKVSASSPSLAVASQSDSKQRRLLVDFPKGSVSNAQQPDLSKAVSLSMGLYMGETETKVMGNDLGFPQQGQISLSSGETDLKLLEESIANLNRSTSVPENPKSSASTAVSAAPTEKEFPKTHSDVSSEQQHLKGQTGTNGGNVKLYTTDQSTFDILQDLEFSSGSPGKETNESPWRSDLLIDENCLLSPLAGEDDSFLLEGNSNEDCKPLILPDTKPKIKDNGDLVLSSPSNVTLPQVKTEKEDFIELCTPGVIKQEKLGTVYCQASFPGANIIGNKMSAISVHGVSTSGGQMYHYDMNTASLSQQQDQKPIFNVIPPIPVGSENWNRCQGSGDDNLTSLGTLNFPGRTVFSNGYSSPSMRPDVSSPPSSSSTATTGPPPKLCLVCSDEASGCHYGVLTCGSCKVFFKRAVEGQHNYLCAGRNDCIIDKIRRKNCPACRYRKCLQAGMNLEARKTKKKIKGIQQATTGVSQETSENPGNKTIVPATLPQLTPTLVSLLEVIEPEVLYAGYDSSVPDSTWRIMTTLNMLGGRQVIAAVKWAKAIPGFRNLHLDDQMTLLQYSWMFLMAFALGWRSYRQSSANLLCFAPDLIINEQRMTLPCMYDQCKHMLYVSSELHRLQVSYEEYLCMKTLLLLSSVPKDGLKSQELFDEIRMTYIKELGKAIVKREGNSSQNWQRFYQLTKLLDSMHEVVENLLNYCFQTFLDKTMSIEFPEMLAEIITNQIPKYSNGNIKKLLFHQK
Assay: qHTS assay to identify small molecule agonists of the glucocorticoid receptor (GR) signaling pathway (AID 720691)
Settings: GR-bla HeLa, beta-lactamase reporter ratio, 18 h; series mostly up to 62.4 µM
Description: U.S. Tox21 Program National Center for Advancing Translational Sciences [NCATS] NIH Chemical Genomics Center [NCGC] U.S. Environmental Protection Agency [EPA] National Institutes of Environmental Health Sciences [NIEHS] National Toxicology Program [NTP] U.S. Food and Drug Administration [FDA] Tox21 Assay Overview: The Glucocorticoid receptor (GR) is one of the members of the nuclear receptor family of ligand-dependent transcription factors. GR plays a critical role in carbohydrate, protein and lipid metabolisms and programmed cell death. CellSensor GR-bla HeLa cell line (Invitrogen) contains a beta-lactamase reporter gene under the control of the glucocorticoid response element stably integrated into HeLa cells, a cervical cancer cell line that expresses glucocorticoid receptor. The activation of the reporter gene under culture conditions can be detected by fluorescence intensity. This cell line has been used to screen the Tox21 10K compound library and to identify the compounds that activate the GR signaling.
Tox21 Assay Protocol Summary: The GR-bla HeLa cells were dispensed at 1500 cells/6 ul/well in 1536-well black wall/clear bottom plates using a Multidrop Combi (ThermoFisher Scientific, Waltham, MA) dispenser. After the assay plates were incubated at a 37 C/5% CO2 incubator for 4 hours, 23 nL of compounds dissolved in DMSO, positive controls or DMSO only was transferred to the assay plate by a pintool station (Kalypsys, San Diego, CA). The plates were incubated at 37 C for 18 hours. After 1 uL of LiveBLAzerTM B/G FRET substrate was added using a Flying Reagent Dispenser (Aurora Discovery, San Diego, CA), the plates were incubated at room temperature for 2 hours, and fluorescence intensity was measured by an Envision plate reader (PerkinElmer, Shelton, CT).

**Q.** For `CNCCS(=O)(=O)O`, which Potency is on record?
**A.** The Potency was “inactive”.

**Q.** How did the Potency turn out when `CC(=O)O[Si](C)(OC(C)=O)OC(C)=O` was run?
**A.** The Potency was “inactive”.

**Q.** With `CC1(C)CC(OC(=O)CCCCCCCCC(=O)OC2CC(C)(C)NC(C)(C)C2)CC(C)(C)N1` as the compound, how does the Potency read?
**A.** Its Potency is “inactive”.

**Q.** Which Potency does the source give for `CCCCC1CCC(O)CC1` (stereo not given) here?
**A.** Its Potency is “inactive”.

**Q.** Which Potency does the source give for `CC1CC(=O)CC(C)(C)C1` (stereo not given) here?
**A.** The Potency was “inactive”.

**Q.** For `CO/N=C(/C(=O)N[C@@H]1C(=O)N2C(C(=O)[O-])=C(C[n+]3ccn4ncccc43)CS[C@H]12)c1nsc(N)n1`, which Potency is on record?
**A.** The Potency was “inactive”.

**Q.** How did the Potency turn out when `O=Cc1cc2ccccc2o1` was run?
**A.** Its Potency is “inactive”.

**Q.** With `CC(O)CC(C)O` (stereo not given) as the compound, how does the Potency read?
**A.** The Potency was “inactive”.

**Q.** How did the Potency turn out when `C=CCCCC` was run?
**A.** Its Potency is “inactive”.

**Q.** `O=[N+]([O-])c1c(Cl)cc(Cl)cc1Cl` was tested. Which Potency did it give?
**A.** Its Potency is “inactive”.

**Q.** With `OC[C@@H](O)C(O)[C@@H](O)CO` (stereo not given in full) as the compound, how does the Potency read?
**A.** The Potency was “inactive”.

**Q.** How did the Potency turn out when `CCCCCCCCCCCCCCCCCC#N` was run?
**A.** Its Potency is “inactive”.

**Q.** For `Cc1cccc(Cl)c1`, which Potency is on record?
**A.** Its Potency is “inactive”.

**Q.** How did the Potency turn out when `CC(=O)CCC1=C(C)CCCC1(C)C` was run?
**A.** Its Potency is “inactive”.

**Q.** `CCCSSCCC` was tested. Which Potency did it give?
**A.** The Potency was “inactive”.

**Q.** For `Cc1c(Cl)cccc1Cl`, which Potency is on record?
**A.** The Potency was “inactive”.

**Q.** With `C=CC/C=C/C` as the compound, how does the Potency read?
**A.** Its Potency is “inactive”.

**Q.** Which Potency does the source give for `COC(=O)CCCCC(=O)O` here?
**A.** Its Potency is “inactive”.

**Q.** `Cc1ccc(C)c([N+](=O)[O-])c1` was tested. Which Potency did it give?
**A.** Its Potency is “inactive”.

**Q.** With `C/C(CC(C)C)=N\O` as the compound, how does the Potency read?
**A.** Its Potency is “inactive”.

**Q.** For `COP(=O)(O)OP(=O)(O)OC`, which Potency is on record?
**A.** Its Potency is “inactive”.

**Q.** With `CCCCCC(C)O` (stereo not given) as the compound, how does the Potency read?
**A.** Its Potency is “inactive”.

**Q.** `O=C(O)CCCCCC(=O)O` was tested. Which Potency did it give?
**A.** The Potency was “inactive”.

**Q.** With `NC(=O)[C@@H]1CSSCCC(=O)N[C@@H](CCCCN=C(N)N)C(=O)NCC(=O)N[C@@H](CC(=O)O)C(=O)N[C@@H](Cc2c[nH]c3ccccc23)C(=O)N2CCC[C@H]2C(=O)N1` ([Mpa][hArg]GDWPC-NH2; disulfide 1-7) as the compound, how does the Potency read?
**A.** The Potency was “inactive”.

**Q.** For `CN(C)CCOC(=O)C(c1ccccc1)C1(O)CCCC1` (stereo not given), which Potency is on record?
**A.** Its Potency is “inactive”.

**Q.** `CC(=O)c1cc(C)oc1C` was tested. Which Potency did it give?
**A.** Its Potency is “inactive”.

**Q.** `CCCCCC/C=C/C(=O)OC` was tested. Which Potency did it give?
**A.** Its Potency is “inactive”.

**Q.** How did the Potency turn out when `CC(O)COC(C)(C)C` (stereo not given) was run?
**A.** Its Potency is “inactive”.

**Q.** How did the Potency turn out when `CC(N)CCCC(C)(C)O` (stereo not given) was run?
**A.** The Potency was “inactive”.

**Q.** For `OCC1CCC(CO)CC1` (stereo not given), which Potency is on record?
**A.** Its Potency is “inactive”.

**Q.** How did the Potency turn out when `CCCCCCCCCCCCCCC(=O)NC(CO)CCCCCCCCCCCCCC` (stereo not given) was run?
**A.** Its Potency is “inactive”.

**Q.** How did the Potency turn out when `CC(C)Nc1ccccc1` was run?
**A.** Its Potency is “inactive”.

**Q.** `C/C=C(\C)C(C)=O` was tested. Which Potency did it give?
**A.** The Potency was “inactive”.

**Q.** For `CC(C)(C)NC[C@H](O)COc1cccc2c1CCCC2=O`, which Potency is on record?
**A.** Its Potency is “inactive”.

**Q.** `O=C(CCCCC(=O)Nc1c(I)cc(I)c(C(=O)O)c1I)Nc1c(I)cc(I)c(C(=O)O)c1I` was tested. Which Potency did it give?
**A.** Its Potency is “inactive”.

**Q.** With `CC1(C)Oc2ccc(C#N)cc2[C@@H](N2CCCC2=O)[C@@H]1O` as the compound, how does the Potency read?
**A.** Its Potency is “inactive”.

**Q.** For `O=C(Cl)c1ccccc1[N+](=O)[O-]`, which Potency is on record?
**A.** Its Potency is “inactive”.

**Q.** How did the Potency turn out when `[O]=[Mo](=[O])=[O]` was run?
**A.** Its Potency is “inactive”.

**Q.** Which Potency does the source give for `CC(CO)(CO)CO` here?
**A.** The Potency was “inactive”.

**Q.** Which Potency does the source give for `CCOC(CN1CCN(CC(C)C(=O)c2ccccc2)CC1)c1ccccc1` (stereo not given) here?
**A.** Its Potency is “inactive”.
